High-throughput results as filed in PubChem.
Shown is part of a subset that was picked to be rich in hits.
Tg IFNy HTS = inhibitors of Toxoplasma gondii growth with IFN-gamma; Toxoplasma gondii growth in IFN-gamma-treated host cells; active compounds read low; activity change, negative = inhibition, % (no concentration beside the values); 69,000 compounds, 3.8% hits; in the data active = activity change below about -70%, passing the limit was not always enough;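 also: host cells are HeLa cells infected with Toxoplasma gondii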
An asterisk follows results filed as active; i = inactive; ! = repeats disagree.

SMILES | Tg IFNy HTS
COC(=O)c1ccc(-c2cccc3c2OC(CNC(=O)C24CC5CC(CC(C5)C2)C4)C3)nc1 (stereo not given) | 4
Cc1sc2ccccc2c1-c1nccn1CC1CC(=O)N(C2CC2)C1 (stereo not given) | 13
COc1cccc(-c2nc(Cc3nc(-c4ccccc4)oc3C)no2)c1 | 53
Cc1nc(CN2CCCn3cnc(COCCO)c3C2)cs1 | -11
Cc1ccc(NC(=O)Cn2ncc3c(N4CCN(c5ccccn5)CC4)ncnc32)cc1Cl | -74*
NCC1CCN(Cc2ccc(C#CCO)cc2)C1 (stereo not given) | -3
CN(C)CC(=O)N1CCCn2nnc(COc3cccnc3)c2C1 | -52
Cc1ccc(CN2CCC3(CC2)NC(=O)CC3c2cnn(C)c2)o1 (stereo not given) | -2
CN(Cc1cccc(Cl)c1)c1nc(-c2cccnc2)nc2c1cnn2C | -82*
c1ccc(CSc2nnnn2-c2ccc3c(c2)OCO3)nc1 | 26
Cc1cccnc1NCCNC(=O)c1cn2cccc(C)c2n1 | -2
CC(=O)Nc1cc(OC(C)=O)c2nonc2c1OC(C)=O | -75*
COc1ccc(C[C@H](N)C(=O)N[C@@H]2[C@@H](CO)OC(n3cnc4c(N(C)C)ncnc43)[C@@H]2O)cc1 (stereo not given in full) | -80*!
C1=C(CCNc2nc(-c3nnc(-c4ccccc4)o3)nc3ccccc23)CCCC1 | -99*
Cc1ccc(NC(=O)C(=O)NCCc2csc(-c3cccc(F)c3)n2)c(C)c1 | -10
Cc1cc(C)n(-c2cccc(-c3nccn3Cc3cnn(C)c3C)c2)n1 | 2
CN(C)c1ncc(-c2cnn(C)c2)c(C2CCCCN2C(=O)CCc2ccc(F)cc2)n1 (stereo not given) | -1
O=C(Nc1ccccc1)c1cc([N+](=O)[O-])ccc1Cl | 14
Cc1ccc(NC(=O)CSc2nnc(-c3ccncc3)n2-c2ccccc2)cc1 | -59
Cc1ccc2c(N3C[C@H]4C[C@H](O)[C@H](O)C[C@H]4C3)ccnc2c1C | -2
COc1c(C)cc(-c2ccc(C(=O)NCCCc3ccccn3)cn2)cc1C | -4
Clc1ccc(C2C=C(c3ccccc3)Nc3ncnn32)cc1 (stereo not given) | -85*
O=S(=O)(Nc1ccc(F)c(Cl)c1)c1ccccc1Oc1ccc(Cl)cc1Cl | 51
Cc1cc2nc(C)c(CCC(=O)Nc3ncc(-c4ccccc4)n3C)c(C)n2n1 | 14
Cc1ccc(C)c(NC(=O)N2CCC3(CC2)Nc2cc(C)ccc2-n2cccc23)c1 | -54
SMILES | Tg IFNy HTS
Cc1ccc(C(=O)Nc2ccc(-c3nc(Cn4nc(C)cc4C)c(C)o3)cc2)c(C)c1 | 115
O=C(c1ccc(Br)o1)N1CCC2(CC1)Nc1cc(F)ccc1-n1cccc12 | -27
CC(=O)N1CCc2[nH]nc(C(=O)N3CCOCC3)c2C1 | 354
COCCN1C2(CCN(Cc3nccs3)C2)c2ccccc2S1(=O)=O (stereo not given) | 3
Cc1noc(C)c1C(=O)Nc1ccc(Sc2ccccc2)nc1Sc1ccccc1 | -89*
CC(C)CC(=O)Nc1ccc(S(=O)(=O)N2CCC3(CC2)Nc2cc(F)ccc2-n2cccc23)cc1 | -77*
CCC(=O)N1CCc2c([nH]c3ccccc23)C12C(=O)Nc1ccc(Br)cc12 (stereo not given) | -48
O=C(c1cn[nH]n1)N1CCN(C/C=C/c2ccccc2)CC1 | 4
Cc1cc(O)cc(=O)n1CCC(=O)Nc1cccc(Cl)c1N1CCOCC1 | -9
COc1cc2c(c(OC)c1OC)C(=O)CC2 | 73
Cc1oc(-c2ccsc2)nc1CN1CCCCC1c1ccc(F)cc1 (stereo not given) | 0
Cc1ccc(-c2cc(O)c3c(c2)CN(C(=O)c2cccc(F)c2)CCO3)s1 | -70*
Cc1nn(C)cc1C(=O)N1CCCC1(C)C(=O)NC1CCCC1 (stereo not given) | 8
C[C@@H]1CCCCO[C@@H](CN(C)S(=O)(=O)c2ccccc2)[C@H](C)CN([C@@H](C)CO)C(=O)c2cc(NC(=O)Nc3ccc4c(c3)OCO4)ccc2O1 | 121
COc1ccc(NC(=O)c2cncc(NS(=O)(=O)c3ccc(C)cc3C)c2)cc1OC | 61
O=S(=O)(c1ccc(Cl)cc1)N1CCC2(CC1)Nc1ccc(Cl)cc1-n1cccc12 | 11
COc1ccc(CCC(=O)NCCc2sc(-c3cccc(F)c3)nc2C)cc1 | 24
Cc1ccc2c(c1C)-n1cccc1C1(CCN(C(=O)c3ccccc3F)CC1)N2 | 47
Cc1ccc(-c2cc(O)c3c(c2)CN(C(=O)CCN2CCCO2)CCO3)s1 | -75*
Cc1cc(C)cc(C(=O)NCCc2csc(-c3cccc(C)c3)n2)c1 | i
c1ccc2c(-c3c[nH]c4ccccc34)c3ccccc3nc2c1 | -86*
CCOc1ccc(-c2nc(CN3CCN(C(=O)Nc4cc(C)cc(C)c4)CC3)c(C)o2)cc1 | 1
CN(C)CCCN(Cc1ccccn1)Cc1c(-c2ccc(F)cc2)nc2ncccn12 | 28
O=C(Nc1cccc(F)c1)c1c(O)c2cccnc2n(-c2cccc(F)c2)c1=O | 42
Cc1cccc(C)c1NC(=O)C(=O)NCCc1csc(-c2ccc(F)cc2)n1 | -78*
COc1ccc(-c2cc(C3CCN(C(C)=O)CC3)ccn2)cc1 | 74
O=C(c1ccc2c(c1)nnn2C1CCCCC1)N(Cc1ccccn1)CC1CCCO1 (stereo not given) | 52
